Source: PubChem BioAssay (NCATS)
Records with an inconclusive call do not appear. Where a call stands in place of a potency, no number is given. Values without a mark were called inactive. Active and inactive are the calls of the source. Calls follow the shape of the dose curve; as a rule, active = well fitted cell-killing curve with a large enough effect; inconclusive = small, poorly fitted or top-dose-only effect, or effect the other way; inactive = no such curve, though single readings can be large or run the other way.

What was measured:
[1] = Quantitative High-Throughput drug screen in 47 multiple myeloma cell lines against the NCATS MIPE library collection: KMS28PE_JCRB cell viability assay (AID 1918983); also: nearly all actives have a fitted effect of over 35% in size; also: potency is read from the fitted curve at half-maximal effect
Summary of the method: (§1)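 500 cells/well per myeloma line exposed to pinned MIPE 4.0 compounds for 48 h at 37 °C, 5% CO2. Viability read as ATP by CellTiter-Glo luminescence, normalised to DMSO-only (100%) and media-only (0%) wells.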

[2] = Quantitative High-Throughput drug screen in 47 multiple myeloma cell lines against the NCATS MIPE library collection: KMS34_JCRB cell viability assay (AID 1918985); also: nearly all actives have a fitted effect of over 40% in size; also: potency is read from the fitted curve at half-maximal effect
Summary of the method: as §1

[3] = Quantitative High-Throughput drug screen in 47 multiple myeloma cell lines against the NCATS MIPE library collection: OPM1_PLB cell viability assay (AID 1918989); also: nearly all actives have a fitted effect of over 40% in size; also: potency is read from the fitted curve at half-maximal effect
Summary of the method: as §1

[4] = Quantitative High-Throughput drug screen in 47 multiple myeloma cell lines against the NCATS MIPE library collection: SKMM1_PLB cell viability assay (AID 1919863); details: SKMM1 myeloma viability, CellTiter-Glo ATP, 48 h; viability: stronger effect = lower value; also: nearly all actives have a fitted effect of over 35% in size; also: potency is read from the fitted curve at half-maximal effect; as to viability: series mostly up to about 46 µM
Summary of the method: as §1

[5] = Quantitative High-Throughput drug screen in 47 multiple myeloma cell lines against the NCATS MIPE library collection: U266_ATCC cell viability assay (AID 1919864); also: nearly all actives have a fitted effect of over 35% in size; also: potency is read from the fitted curve at half-maximal effect
Summary of the method: as §1

[6] = Quantitative High-Throughput drug screen in 47 multiple myeloma cell lines against the NCATS MIPE library collection: XG6_PLB cell viability assay (AID 1919865); also: nearly all actives have a fitted effect of over 40% in size; also: potency is read from the fitted curve at half-maximal effect
Summary of the method: as §1

[7] = Quantitative High-Throughput drug screen in 47 multiple myeloma cell lines against the NCATS MIPE library collection: XG1_PLB cell viability assay (AID 1919866); also: nearly all actives have a fitted effect of over 35% in size; also: potency is read from the fitted curve at half-maximal effect
Summary of the method: as §1

[8] = Quantitative High-Throughput drug screen in 47 multiple myeloma cell lines against the NCATS MIPE library collection: RPMI8226_ATCC cell viability assay (AID 1919871); also: nearly all actives have a fitted effect of over 30% in size; also: potency is read from the fitted curve at half-maximal effect
Summary of the method: as §1

[9] = Quantitative High-Throughput drug screen in 47 multiple myeloma cell lines against the NCATS MIPE library collection: OPM2_DSMZ cell viability assay (AID 1919872); also: nearly all actives have a fitted effect of over 30% in size; also: potency is read from the fitted curve at half-maximal effect
Summary of the method: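 Primary qHTS used for cherry-picking: cells at 500/well, library compounds for 48 h (37C, 5% CO2), luminescent ATP assay.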

[10] = Quantitative High-Throughput drug screen in 47 multiple myeloma cell lines against the NCATS MIPE library collection: KMS11_JCRBsus cell viability assay (AID 1919873); also: nearly all actives have a fitted effect of over 50% in size; also: potency is read from the fitted curve at half-maximal effect
Summary of the method: as §1

[11] = Quantitative High-Throughput drug screen in 47 multiple myeloma cell lines against the NCATS MIPE library collection: KMS28BM_JCRB cell viability assay (AID 1919874); also: nearly all actives have a fitted effect of over 35% in size; also: potency is read from the fitted curve at half-maximal effect
Summary of the method: as §1

[12] = Quantitative High-Throughput drug screen in 47 multiple myeloma cell lines against the NCATS MIPE library collection: OCIMY7_PLB cell viability assay (AID 1918987); also: potency is read from the fitted curve at half-maximal effect; nearly all actives have a fitted effect of over 65% in size
Summary of the method: as §1

[13] = Quantitative High-Throughput drug screen in 47 multiple myeloma cell lines against the NCATS MIPE library collection: PE2_PLB cell viability assay (AID 1919869); also: nearly all actives have a fitted effect of over 35% in size; also: potency is read from the fitted curve at half-maximal effect
Summary of the method: as §1

[14] = Quantitative High-Throughput drug screen in 47 multiple myeloma cell lines against the NCATS MIPE library collection: UTMC2_PLB cell viability assay (AID 1919868); also: nearly all actives have a fitted effect of over 55% in size; also: potency is read from the fitted curve at half-maximal effect
Summary of the method: as §1

[15] = Quantitative High-Throughput drug screen in 47 multiple myeloma cell lines against the NCATS MIPE library collection: PCM6_Riken cell viability assay (AID 1919870); also: nearly all actives have a fitted effect of over 30% in size; also: potency is read from the fitted curve at half-maximal effect
Summary of the method: as §1

[16] = Quantitative High-Throughput drug screen in 47 multiple myeloma cell lines against the NCATS MIPE library collection: VP6_DJ cell viability assay (AID 1919867); also: nearly all actives have a fitted effect of over 40% in size
Summary of the method: as §1

[17] = Quantitative High-Throughput drug screen in 47 multiple myeloma cell lines against the NCATS MIPE library collection: OCIMY5_PLB cell viability assay (AID 1918988); also: nearly all actives have a fitted effect of over 65% in size; also: potency is read from the fitted curve at half-maximal effect
Summary of the method: as §1

[18] = Quantitative High-Throughput drug screen in 47 multiple myeloma cell lines against the NCATS MIPE library collection: L363_DSMZ cell viability assay (AID 1918984); also: nearly all actives have a fitted effect of over 40% in size
Summary of the method: as §1

Row | Structure (SMILES) | Potency [1] | Potency [2] | Potency [3] | viability [4] | Potency [5] | Potency [6] | Potency [7] | Potency [8] | Potency [9] | Potency [10] | Potency [11] | Potency [12] | Potency [4] | Potency [13] | Potency [14] | Potency [15] | Potency [16] | Potency [17] | Potency [18]
1 | Cc1ccccc1N1C(=O)c2cc(S(N)(=O)=O)c(Cl)cc2NC1C (stereo not given) | inactive | inactive | inactive | 117% | 3.72 µM (active) | inactive | inactive | 7.43 µM (active) | inactive | inactive | inactive |  |  |  |  |  |  |  | 
2 | O=C1c2c(O)ccc(O)c2C(=O)c2c(NCCNCCO)ccc(NCCNCCO)c21 | 0.935 µM (active) | 2.96 µM (active) | 0.935 µM (active) |  | 1.05 µM (active) | 0.118 µM (active) | 0.332 µM (active) | 4.69 µM (active) | 3.32 µM (active) | 1.48 µM (active) | 0.662 µM (active) | 1.05 µM (active) | 2.96 µM (active) | 0.166 µM (active) |  |  |  |  | 
3 | O=C1N(c2ccccc2)c2ccccc2C1(Cc1ccncc1)Cc1ccncc1 | inactive | inactive | inactive | 122% | inactive |  | 18.7 µM (active) | inactive | inactive | inactive |  |  |  |  |  |  |  |  | 
4 | CC[C@@]1(O)C(=O)OCc2c1cc1n(c2=O)Cc2cc3c(CN(C)C)c(O)ccc3nc2-1 | 0.935 µM (active) | 3.32 µM (active) | 9.35 µM (active) |  | 13.2 µM (active) | 0.0132 µM (active) | 0.0743 µM (active) | 14.8 µM (active) | 16.6 µM (active) | 3.72 µM (active) | 0.662 µM (active) |  | 3.32 µM (active) |  | 0.0526 µM (active) | 1.66 µM (active) |  |  | 
5 | CC1COc2c(N3CCN(C)CC3)c(F)cc3c(=O)c(C(=O)O)cn1c23 (stereo not given) | inactive | inactive | inactive | 135% | inactive |  | inactive | inactive | inactive |  | inactive |  |  |  |  |  | inactive |  | 
6 | CC(C)(C)C(=O)Oc1ccc(S(=O)(=O)Nc2ccccc2C(=O)NCC(=O)O)cc1 | inactive | inactive | inactive | 142% |  |  |  | inactive | inactive | inactive | inactive |  |  |  |  |  |  |  | 
7 | CCN1CCCC1CNC(=O)c1cc(S(=O)(=O)CC)c(N)cc1OC (stereo not given) | inactive | inactive | inactive | 121% | inactive | inactive | inactive | inactive | inactive | inactive | inactive |  |  |  | inactive |  | inactive | inactive | 
8 | CC#C[C@]1(O)CC[C@H]2[C@@H]3CCC4=CC(=O)CCC4=C3[C@@H](c3ccc(N(C)C)cc3)C[C@@]21C | 1.32 µM (active) | 1.32 µM (active) | 1.48 µM (active) |  | 0.662 µM (active) | 0.264 µM (active) | 0.743 µM (active) | 3.72 µM (active) | 1.18 µM (active) | 7.43 µM (active) | 7.43 µM (active) |  | 4.18 µM (active) |  | 0.418 µM (active) |  |  | 0.833 µM (active) | 
9 | CCC1(C)CC(=O)NC1=O (stereo not given) | inactive | inactive | inactive |  | inactive | inactive | inactive | inactive |  | inactive | inactive |  |  |  |  | inactive |  | inactive | 
10 | COc1cc2nc(N3CCN(C(=O)C4COc5ccccc5O4)CC3)nc(N)c2cc1OC (stereo not given) | 23.5 µM (active) | inactive | 18.7 µM (active) | 137% |  | 20.9 µM (active) | 29.6 µM (active) | 16.6 µM (active) | inactive | 18.7 µM (active) | 16.6 µM (active) |  |  |  |  | 20.9 µM (active) |  |  | 
11 | CN(C)CCC=C1c2ccccc2C=Cc2ccccc21 | 16.6 µM (active) | inactive | 18.7 µM (active) |  |  |  |  | 6.62 µM (active) | inactive |  | 3.72 µM (active) |  |  |  |  |  |  | 14.8 µM (active) | 
12 | CS(=O)(=O)CCNCc1ccc(-c2ccc3ncnc(Nc4ccc(OCc5cccc(F)c5)c(Cl)c4)c3c2)o1 | 26.4 µM (active) | 29.6 µM (active) | 6.62 µM (active) |  | 5.9 µM (active) | 0.001 µM (active) | 0.0187 µM (active) | 26.4 µM (active) | 16.6 µM (active) | 20.9 µM (active) |  |  | 23.5 µM (active) | 1.66 µM (active) | 1.18 µM (active) | 1.18 µM (active) |  |  | 
13 | NCCS(=O)(=O)O | inactive | inactive | inactive | 109% | inactive | inactive | inactive |  | inactive | inactive |  |  |  |  |  |  |  |  | 
14 | O=C(C1CCCCC1)N1CC(=O)N2CCc3ccccc3C2C1 (stereo not given) | inactive | inactive | inactive |  | inactive | 20.9 µM (active) | 16.6 µM (active) |  | inactive | inactive | inactive |  |  |  |  |  |  |  | 
15 | Cc1cc(C(C)(C)C)c(O)c(C)c1CC1=NCCN1 | inactive |  | inactive |  | inactive | inactive | inactive |  | inactive | inactive | inactive |  |  | inactive |  |  |  |  | inactive
16 | CN(CCOc1ccc(NS(C)(=O)=O)cc1)CCc1ccc(NS(C)(=O)=O)cc1 | inactive | inactive | inactive | 109% | inactive | 13.2 µM (active) | inactive | inactive | inactive | inactive | inactive |  |  | inactive |  |  |  |  | 
17 | COc1nc(C)nc(Cl)c1NC1=NCCN1 | inactive |  | inactive |  | 20.9 µM (active) |  |  |  | inactive | inactive | inactive |  |  |  |  |  |  |  | inactive
